In experiment [1] the test system is HIV-1 nucleocapsid protein NCp7 (binding to TG oligonucleotide). As to the kind of experiment: HIV Nucleocapsid (AID 346; call rule not given here;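 further: potency means the concentration at half of the fitted maximal effect; potency is for inhibitors that block NC binding and lower polarization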). The settings on record: HIV-1 NC / fluorescein-TGTGTGTG probe, fluorescence polarization. The essentials:
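Fluorescence polarization readout: labelled TG4xF oligo (10 nM) with 100 nM nucleocapsid protein, high-salt (250mM NaCl) Hepes pH 7.5 buffer containing zinc and fresh reducing agents. Compounds added by pin tool; incubation 1 hr, room temperature.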
(In general: In fluorescence polarisation assays a small probe gives low polarisation when free and higher when bound to something large.)

Experiment [2] concerns the target Lysosomal acid glucosylceramidase (Homo sapiens) (UniProt P04062). As to the kind of experiment: Glucocerebrosidase-p2 (AID 348; in the data active means potency below about 10 µM; further: potency means the concentration at half of the fitted maximal effect). The settings on record: purified GBA, blue fluorogenic substrate, 40 min. The essentials:
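Compounds titrated from 0.6 nM upwards against 0.2 nM enzyme in pH 5.9 citric acid/KH2PO4, taurocholate, tween-20; blue fluorogenic substrate 80 uM, 40 min room temperature, stopped and read Ex 365/Em 440 for AC50.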

Experiment [3] can be described thus: AP1 Signaling Pathway (AID 357). Further: on the % scale 0 is the no-effect control and ±100 the full control effect. The settings on record: ME-180 AP-1-bla reporter, EGF-induced, beta-lactamase ratio, 5 h; at 7.69 µM (top of the series) unless noted. The gist of the method: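 ME-180 cells with beta-lactamase reporter under AP-1 response element, stimulated with EC50 EGF; compounds tested in titration series, 5 h at 37 °C. CCF4 substrate added 2.5 h at room temperature; 460/530 nm emission ratio gave %activity and AC50.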

The target of experiment [4] is Cytochrome P450 1A2 (Homo sapiens) (UniProt P05177). As to the kind of experiment: p450-cyp1a2 (AID 410; calls by dose curve; further: potency means the concentration at half of the fitted maximal effect;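 on activity change, negative = inhibition: -100% = full effect of reference inhibitor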). The settings on record: recombinant CYP1A2, luciferin-ME demethylation, luminescence; series mostly up to 11.4 µM. The gist of the method:
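Luminescent readout of luciferin formed from Luciferin-ME by human CYP1A2; data normalized against complete inhibition by 57 uM furafylline. Enzyme 20nM, substrate 100uM at Km, 100mM KPO4 buffer, 60 min reaction at room temperature.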

Experiment [5] is described as follows: Stat Signaling Pathway (AID 446).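 Further: ME-180 cervical cancer cells given 40 pM IL-6 alongside compound; SIE-controlled beta-lactamase reporter measured as 460/530 nm FRET emission ratio; on the % scale 0 is the no-effect control and ±100 the full control effect.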 The settings on record: ME-180 (cervical carcinoma) SIE beta-lactamase reporter, IL-6 stimulated, 5 h; at 7.69 µM (top of the series) unless noted. The essentials:
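IL-6/STAT signaling read in ME-180 cells via an SIE beta-lactamase reporter. Stimulus was 40 pM IL-6 (its AC50) for 5 hrs, so both activation and inhibition register.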

The target of experiment [6] is Glucocorticoid receptor (Homo sapiens) (UniProt P04150). As to the kind of experiment: GR-EFC Redistribution (AID 451; calls by dose curve; further: potency means the concentration at half of the fitted maximal effect). Conditions: CHO-K1 GR-EFC translocation, beta-gal luminescence, 2 h. The gist of the method:
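CHO-K1 cells expressing nuclear EA and GR-ED fragments of b-gal; compounds titrated up to 46 uM final, 2 h at 37 C. GR nuclear translocation read as complemented b-gal luminescence after 1 h RT detection.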

The target of experiment [7] is Mitogen-activated protein kinase 10 (Mus musculus) (UniProt Q61831). As to the kind of experiment: JNK3 AlphaScreen Assay (AID 530).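 Further: kinase came from lysate of stimulated human HepG2 cells; signal reports phosphorylation of biotinylated GST-cJun 1-79 at Ser73 with 10 µM ATP; on the % scale 0 is the no-effect control and ±100 the full control effect.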 The settings on record: JNK3 lysate, c-Jun phosphorylation; series mostly up to 57.1 µM. The gist of the method: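 Pre-activated (IL-1β/TNFα) JNK3 in HepG2 lysates phosphorylates biotin-GST-cJun(1-79), 10 uM ATP; anti-phospho-cJun(Ser73) AlphaScreen read at room temperature, pH 7.6 Tris buffer. Compounds pre-incubated 15 min as titrations.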

The target in experiment [8] is 3',5'-cyclic-AMP phosphodiesterase 4B (Homo sapiens) (UniProt Q07343). As to the kind of experiment: qHTS Assay for Inhibitors of PDE-IV (AID 607; active means well fitted activation curve with a large enough effect in the main read-out, with a control signal flat, not every such curve was filed as active; further: % of control where 0% means no effect). Conditions: HEK293 ACTOne CNG channel cells, membrane potential fluorescence; series mostly up to 22.9 µM. The essentials: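 Live HEK293 cells with a modified cyclic nucleotide-gated (CNG) channel report intracellular cAMP via membrane-potential dye fluorescence (ex 535/em 590 nm). Endogenous PDE-IV was targeted. Compounds were tested at up to 22.9 uM final; RO 20-1724 100 uM served as control.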
Sequence of 3',5'-cyclic-AMP phosphodiesterase 4B (Homo sapiens) (Q07343 whole entry, looked up): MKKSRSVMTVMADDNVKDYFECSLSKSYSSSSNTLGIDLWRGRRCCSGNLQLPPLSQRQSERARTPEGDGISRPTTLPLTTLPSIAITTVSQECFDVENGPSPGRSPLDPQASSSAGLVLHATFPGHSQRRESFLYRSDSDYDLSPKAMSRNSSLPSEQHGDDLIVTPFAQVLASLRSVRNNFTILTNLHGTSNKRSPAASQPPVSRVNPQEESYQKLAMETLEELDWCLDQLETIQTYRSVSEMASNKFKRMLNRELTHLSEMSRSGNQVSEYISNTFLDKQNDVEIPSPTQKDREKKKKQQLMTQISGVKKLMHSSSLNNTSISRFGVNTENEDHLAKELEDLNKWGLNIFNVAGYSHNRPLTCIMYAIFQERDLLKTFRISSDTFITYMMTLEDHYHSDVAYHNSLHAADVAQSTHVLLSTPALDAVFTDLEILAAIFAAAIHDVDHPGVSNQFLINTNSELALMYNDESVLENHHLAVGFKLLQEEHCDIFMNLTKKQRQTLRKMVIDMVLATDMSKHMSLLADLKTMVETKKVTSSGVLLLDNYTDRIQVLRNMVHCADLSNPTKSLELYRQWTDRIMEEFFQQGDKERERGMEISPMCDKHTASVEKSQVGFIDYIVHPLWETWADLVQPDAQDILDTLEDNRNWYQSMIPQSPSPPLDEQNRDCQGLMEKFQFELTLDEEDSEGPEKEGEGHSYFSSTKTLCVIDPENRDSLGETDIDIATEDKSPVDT

For experiment [9], the target named is Cytochrome P450 3A4 (Homo sapiens) (UniProt P08684). As to the kind of experiment: qHTS Assay for Activators of Cytochrome P450 3A4 (AID 885; active means well fitted curve in the direction sought with a large enough effect; an effect the other way counts as inactive or inconclusive; further: nearly all actives have a fitted effect of over 65% in size). The settings on record: recombinant CYP3A4, Luciferin-PPXE luminescence, 60 min; series mostly up to 57.1 µM. The essentials:
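Quantitative HTS format: compounds preincubated with 20nM human CYP3A4 and Luciferin-PPXE substrate at KM, reaction started by NADPH regeneration, stopped after 60 min, luciferase luminescence read 20 min later.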
(Quantitative high-throughput screening tests each substance at several concentrations.)

A short description of experiment [10]: NFAT Signaling Pathway (AID 444).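 Further: carbachol stimulus at about its EC50 of 1 µM final; on the % scale 0 is the no-effect control and ±100 the full control effect.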 Conditions: Jurkat NFAT-bla M1, carbachol, beta-lactamase ratio, 5 h; at 7.69 µM (top of the series) unless noted. The essentials: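 Jurkat cells with NFAT-driven β-lactamase reporter and co-expressed M1 receptor, stimulated with carbachol (final 1 uM, ~EC50), compound titration, 5 h at 37 °C. CCF4 loaded 1 h at RT; 460/530 nm ratio gave %activity and AC50.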

In experiment [11] the target is Glucocorticoid receptor (Homo sapiens) (UniProt P04150). As to the kind of experiment: GR-GFP Redistribution (AID 450;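 active means compounds whose dose series gives a full or clear partial fitted curve of increased nuclear translocation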; further: potency means the concentration at half of the fitted maximal effect). Conditions: U2OS GR-GFP nuclear translocation, laser cytometry, 2 h.
Sequence of Glucocorticoid receptor (Homo sapiens) (P04150 whole entry, looked up, the tested form may be a part): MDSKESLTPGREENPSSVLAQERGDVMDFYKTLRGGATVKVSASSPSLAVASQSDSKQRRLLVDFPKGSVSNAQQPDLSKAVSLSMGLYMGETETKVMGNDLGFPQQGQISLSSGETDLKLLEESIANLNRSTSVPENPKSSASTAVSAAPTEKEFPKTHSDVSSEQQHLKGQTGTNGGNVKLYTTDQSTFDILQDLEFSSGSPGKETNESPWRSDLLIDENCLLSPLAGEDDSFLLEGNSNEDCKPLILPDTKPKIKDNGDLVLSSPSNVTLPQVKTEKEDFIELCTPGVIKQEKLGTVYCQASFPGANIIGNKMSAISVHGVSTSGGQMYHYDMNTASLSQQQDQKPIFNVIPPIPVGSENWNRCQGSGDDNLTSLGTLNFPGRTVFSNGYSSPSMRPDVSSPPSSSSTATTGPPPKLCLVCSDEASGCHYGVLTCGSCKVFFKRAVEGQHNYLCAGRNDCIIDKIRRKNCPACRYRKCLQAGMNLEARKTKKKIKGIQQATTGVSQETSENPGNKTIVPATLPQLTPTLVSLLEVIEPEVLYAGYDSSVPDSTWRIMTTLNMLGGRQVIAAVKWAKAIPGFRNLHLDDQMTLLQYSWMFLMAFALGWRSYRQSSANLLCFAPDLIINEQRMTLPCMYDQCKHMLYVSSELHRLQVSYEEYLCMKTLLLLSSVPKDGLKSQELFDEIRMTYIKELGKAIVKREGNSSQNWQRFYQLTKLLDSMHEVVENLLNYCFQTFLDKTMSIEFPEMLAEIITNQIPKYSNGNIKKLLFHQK
Experiment [12] addresses Cytochrome P450 2D6 (Homo sapiens) (UniProt P10635). As to the kind of experiment: qHTS Assay for Inhibitors and Substrates of Cytochrome P450 2D6 (AID 891; active means well fitted curve in the direction sought with a large enough effect; an effect the other way counts as inactive or inconclusive; further: potency means the concentration at half of the fitted maximal effect; nearly all actives have a fitted effect of over 60% in size). The settings on record: recombinant CYP2D6, luciferin-ME EGE luminescence; series mostly up to 11.4 µM. The gist of the method: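 Human CYP2D6 (5 nM) with 30 uM Luciferin-ME EGE (at Km) in 100 mM KPO4, compound preincubated 10 min, then NADPH regeneration system for 60 min at room temperature. Luciferin read by luminescence; normalized to 1.43 uM quinidine.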

Results on 4 molecules are retold here after PubChem BioAssay (NCATS).

A number with no mark means an inactive call. Results filed as inconclusive are left out. The source made the active and inactive calls. Unless noted, the call rests on the fitted dose curve; in most records, active means well fitted curve in either direction with a large enough effect (not every such curve was filed as active); inconclusive means small, poorly fitted or top-dose-only effect, or another doubt; inactive means flat fitted curve, though single readings scatter. Some results are limits rather than exact numbers.

Sequence of Lysosomal acid glucosylceramidase (Homo sapiens) (P04062 whole entry, looked up): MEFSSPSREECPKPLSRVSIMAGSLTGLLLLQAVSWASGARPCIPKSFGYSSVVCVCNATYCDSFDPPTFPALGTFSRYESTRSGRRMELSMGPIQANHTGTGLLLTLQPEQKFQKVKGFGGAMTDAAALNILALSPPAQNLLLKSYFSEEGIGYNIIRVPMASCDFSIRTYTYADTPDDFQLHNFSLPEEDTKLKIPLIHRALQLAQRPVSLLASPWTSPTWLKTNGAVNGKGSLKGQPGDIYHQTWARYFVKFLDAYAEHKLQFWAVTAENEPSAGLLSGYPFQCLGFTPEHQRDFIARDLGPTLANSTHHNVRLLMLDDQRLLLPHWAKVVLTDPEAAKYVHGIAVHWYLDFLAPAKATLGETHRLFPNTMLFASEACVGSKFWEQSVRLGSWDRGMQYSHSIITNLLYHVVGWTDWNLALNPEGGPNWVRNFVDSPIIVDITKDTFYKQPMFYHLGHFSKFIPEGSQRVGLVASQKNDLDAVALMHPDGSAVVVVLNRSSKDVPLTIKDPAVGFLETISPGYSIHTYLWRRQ
Sequence of Cytochrome P450 1A2 (Homo sapiens) (P05177 whole entry, looked up): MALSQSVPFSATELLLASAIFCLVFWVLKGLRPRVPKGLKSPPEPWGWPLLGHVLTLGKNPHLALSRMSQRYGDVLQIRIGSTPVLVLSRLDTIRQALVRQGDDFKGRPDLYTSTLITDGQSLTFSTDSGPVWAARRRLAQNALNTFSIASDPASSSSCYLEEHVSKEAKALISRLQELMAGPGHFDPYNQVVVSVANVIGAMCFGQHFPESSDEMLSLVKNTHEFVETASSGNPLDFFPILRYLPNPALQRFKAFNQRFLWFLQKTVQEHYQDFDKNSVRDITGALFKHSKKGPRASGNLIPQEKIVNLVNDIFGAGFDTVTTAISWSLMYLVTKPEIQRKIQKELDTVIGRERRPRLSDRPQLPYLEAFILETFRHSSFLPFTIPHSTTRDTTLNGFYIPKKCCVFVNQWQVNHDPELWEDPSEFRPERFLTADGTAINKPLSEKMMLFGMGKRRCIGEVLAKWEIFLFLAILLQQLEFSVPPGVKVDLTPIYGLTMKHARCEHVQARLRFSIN
Sequence of Cytochrome P450 3A4 (Homo sapiens) (P08684 whole entry, looked up): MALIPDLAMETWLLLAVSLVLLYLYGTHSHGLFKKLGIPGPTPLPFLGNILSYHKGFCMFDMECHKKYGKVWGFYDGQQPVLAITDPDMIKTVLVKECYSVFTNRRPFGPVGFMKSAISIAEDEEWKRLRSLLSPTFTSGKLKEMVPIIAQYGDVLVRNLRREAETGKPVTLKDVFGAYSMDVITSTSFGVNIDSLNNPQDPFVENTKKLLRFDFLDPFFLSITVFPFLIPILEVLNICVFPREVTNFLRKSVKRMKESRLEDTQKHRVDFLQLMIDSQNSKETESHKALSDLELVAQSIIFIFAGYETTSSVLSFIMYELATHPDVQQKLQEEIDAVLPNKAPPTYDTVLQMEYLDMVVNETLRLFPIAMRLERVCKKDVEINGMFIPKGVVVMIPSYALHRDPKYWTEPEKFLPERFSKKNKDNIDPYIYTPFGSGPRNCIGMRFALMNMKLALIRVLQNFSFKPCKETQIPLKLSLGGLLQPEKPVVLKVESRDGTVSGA
Sequence of Cytochrome P450 2D6 (Homo sapiens) (P10635 whole entry, looked up): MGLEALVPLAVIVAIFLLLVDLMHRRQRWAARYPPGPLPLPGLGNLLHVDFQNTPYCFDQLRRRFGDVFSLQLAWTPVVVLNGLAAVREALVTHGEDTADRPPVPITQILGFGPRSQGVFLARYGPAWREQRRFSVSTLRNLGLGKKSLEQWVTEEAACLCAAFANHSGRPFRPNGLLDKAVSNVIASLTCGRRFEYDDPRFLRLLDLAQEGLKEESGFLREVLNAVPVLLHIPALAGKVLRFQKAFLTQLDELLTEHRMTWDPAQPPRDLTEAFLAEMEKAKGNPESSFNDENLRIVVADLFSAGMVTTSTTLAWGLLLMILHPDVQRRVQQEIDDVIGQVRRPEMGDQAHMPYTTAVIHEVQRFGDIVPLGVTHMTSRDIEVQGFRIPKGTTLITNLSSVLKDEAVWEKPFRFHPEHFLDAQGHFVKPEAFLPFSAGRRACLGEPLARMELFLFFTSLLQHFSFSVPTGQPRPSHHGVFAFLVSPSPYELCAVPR

In the case of `N#Cc1cccc(NC(=O)N2CCCC3(CCN(C(=O)Oc4ccccc4)CC3)C2)c1`, the Potency in [1] was over 20 µM; in experiment [2], over 11.4 µM; in experiment [4] it was 15.8 µM (active); in experiment [6], over 46 µM. In addition, the activity change, negative = inhibition in experiment [3] was -22.4%. For the same molecule, in experiment [5], the activity, negative = inhibition was -12.1%. For the same molecule, the Potency result in [7] and in [9] was “inactive” throughout. Besides, the molecule was called inactive in experiment [8].
Take `CC(C)CC(=O)C[C@H](O)C(Cl)(Cl)Cl`: the Potency in experiment [2] was over 11.4 µM; in experiment [11], over 46 µM; in experiment [6], over 9.22 µM. For the same molecule, the activity change, negative = inhibition is 3.65% in [3], -9% in experiment [10] and 5.57% [at 11.4 µM] in experiment [7]. In addition, the Potency entry in [4] was “inactive”. For the same molecule, the activity, negative = inhibition in experiment [5] is -1.91%. Besides, the result in experiment [8] was inactive.
Take `O=C(c1cccc(F)c1)N1CCC2(CCN(Cc3ccccc3)CC2)CC1`: the Potency in experiment [1] is over 20 µM.
On to `COc1ccccc1CN1CCCC2(CCN(C(=O)Oc3ccccc3)CC2)C1`, for which the Potency was over 20 µM in experiment [1], over 11.4 µM in [2], over 46 µM in experiment [6] and 3.98 µM (active) in experiment [12]. The activity change, negative = inhibition in [3] is 3.33%. For the same molecule, the Potency entry in experiment [4], in [7] and in [9] was “inactive” throughout. Besides, the activity, negative = inhibition in experiment [5] is 1.52%. For the same molecule, the call in experiment [8] was inactive.
